Measurements taken from publication PMC7862700, “An all-to-all approach to the identification of sequence-specific readers for epigenetic DNA modifications on cytosine”.

Key:
Assay in all cases: DAPPL (digital affinity profiling via proximity ligation, sequencing); 10 mM Tris-HCl pH 7.5, 50 mM NaCl, 1 mM DTT, 4% glycerol, room temperature, 30 min; GST-TFs on glutathione beads, 16-mer random dsDNA library, 0.1% formaldehyde crosslink after washing; high values mean tight binding
FEV = molecular target: T1, FEV (Homo sapiens, UniProt Q99581 1-238); details: protein: recombinant; tags: N-terminal GST; dsDNA, one strand shown
T1 sequence: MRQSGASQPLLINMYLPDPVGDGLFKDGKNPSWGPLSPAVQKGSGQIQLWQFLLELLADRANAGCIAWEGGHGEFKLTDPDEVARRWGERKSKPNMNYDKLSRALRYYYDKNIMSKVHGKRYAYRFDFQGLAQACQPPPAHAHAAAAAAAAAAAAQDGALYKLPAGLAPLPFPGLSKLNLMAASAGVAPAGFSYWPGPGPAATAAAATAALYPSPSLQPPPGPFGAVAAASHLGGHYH
Outline: (§1)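 Binding signal is each hexamer's read frequency for a factor divided by its frequency in the tag-only sample. The factors were GST-fused human transcription factors from yeast, captured on glutathione beads, DNA-barcoded and pooled with that sample. Pools were incubated with 200 nmole of a random double-stranded 16-mer DNA library in Tris/NaCl/DTT/glycerol buffer at room temperature for 30 min, then washed, crosslinked with 0.1% formaldehyde, proximity-ligated with BsaI/T4 ligase (1 h, 37 °C), PCR-amplified and sequenced on an Illumina NextSeq500.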

ETV5 = ETV5 (Homo sapiens, UniProt P41161 1-510); details: protein: recombinant; tags: N-terminal GST; dsDNA, one strand shown
Outline: as §1

HSF1 = HSF1 (Homo sapiens, UniProt Q00613 1-529); details: protein: recombinant; tags: N-terminal GST; chain copies: 3; dsDNA, one strand shown
Outline: as §1

ELF4 = ELF4 (Homo sapiens, UniProt Q99607 1-663); details: protein: recombinant; tags: N-terminal GST; dsDNA, one strand shown
Outline: as §1

ELK4 = molecular target: T2, ELK4 (Homo sapiens, UniProt P28324-2 1-405); details: protein: recombinant; tags: N-terminal GST; dsDNA, one strand shown
T2 sequence: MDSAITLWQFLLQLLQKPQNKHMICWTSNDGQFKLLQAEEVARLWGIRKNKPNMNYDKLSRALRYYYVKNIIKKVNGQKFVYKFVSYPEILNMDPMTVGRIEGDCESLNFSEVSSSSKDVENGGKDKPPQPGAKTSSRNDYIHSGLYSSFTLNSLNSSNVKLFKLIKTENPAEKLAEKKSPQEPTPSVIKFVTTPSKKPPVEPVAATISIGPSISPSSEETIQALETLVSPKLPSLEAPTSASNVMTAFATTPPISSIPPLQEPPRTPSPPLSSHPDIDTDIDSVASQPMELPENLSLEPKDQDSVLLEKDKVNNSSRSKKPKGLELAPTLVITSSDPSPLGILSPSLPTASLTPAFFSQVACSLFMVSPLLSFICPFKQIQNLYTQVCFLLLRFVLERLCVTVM
Outline: as §1

ETV2 = molecular target: T3, ETV2 (Homo sapiens, UniProt O00321 1-342); details: protein: recombinant; tags: N-terminal GST; dsDNA, one strand shown
T3 sequence: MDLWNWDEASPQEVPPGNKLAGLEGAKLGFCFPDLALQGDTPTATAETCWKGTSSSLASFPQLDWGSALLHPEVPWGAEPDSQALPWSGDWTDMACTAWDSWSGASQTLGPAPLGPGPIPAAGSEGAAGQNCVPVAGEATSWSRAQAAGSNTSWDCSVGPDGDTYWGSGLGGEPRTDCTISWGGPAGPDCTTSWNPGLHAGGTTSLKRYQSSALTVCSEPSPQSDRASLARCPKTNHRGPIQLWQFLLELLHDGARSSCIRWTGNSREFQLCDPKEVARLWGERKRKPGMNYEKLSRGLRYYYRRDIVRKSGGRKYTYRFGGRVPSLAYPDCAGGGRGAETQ
Outline: as §1

ELF3 = molecular target: T4, ELF3 (Homo sapiens, UniProt P78545 1-371); details: protein: recombinant; tags: N-terminal GST; dsDNA, one strand shown
T4 sequence: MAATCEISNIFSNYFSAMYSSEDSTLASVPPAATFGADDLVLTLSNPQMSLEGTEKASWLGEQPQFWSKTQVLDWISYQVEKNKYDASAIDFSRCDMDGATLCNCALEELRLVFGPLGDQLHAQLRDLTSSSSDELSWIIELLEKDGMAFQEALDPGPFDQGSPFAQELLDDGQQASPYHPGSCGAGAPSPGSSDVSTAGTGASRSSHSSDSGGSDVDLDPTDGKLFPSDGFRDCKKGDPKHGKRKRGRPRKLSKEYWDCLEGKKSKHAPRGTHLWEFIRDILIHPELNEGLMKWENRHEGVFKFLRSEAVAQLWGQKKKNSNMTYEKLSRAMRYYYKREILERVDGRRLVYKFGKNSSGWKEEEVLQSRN
Outline: as §1

CRX = CRX (Homo sapiens, UniProt O43186 1-299); details: protein: recombinant; tags: N-terminal GST; dsDNA, one strand shown
Outline: as §1

ETV1 = ETV1 (Homo sapiens, UniProt P50549 1-477); details: protein: recombinant; tags: N-terminal GST; dsDNA, one strand shown
Outline: as §1

ERF = molecular target: T5, ERF (Homo sapiens, UniProt P50548 1-548); details: protein: recombinant; tags: N-terminal GST; dsDNA, one strand shown
T5 sequence: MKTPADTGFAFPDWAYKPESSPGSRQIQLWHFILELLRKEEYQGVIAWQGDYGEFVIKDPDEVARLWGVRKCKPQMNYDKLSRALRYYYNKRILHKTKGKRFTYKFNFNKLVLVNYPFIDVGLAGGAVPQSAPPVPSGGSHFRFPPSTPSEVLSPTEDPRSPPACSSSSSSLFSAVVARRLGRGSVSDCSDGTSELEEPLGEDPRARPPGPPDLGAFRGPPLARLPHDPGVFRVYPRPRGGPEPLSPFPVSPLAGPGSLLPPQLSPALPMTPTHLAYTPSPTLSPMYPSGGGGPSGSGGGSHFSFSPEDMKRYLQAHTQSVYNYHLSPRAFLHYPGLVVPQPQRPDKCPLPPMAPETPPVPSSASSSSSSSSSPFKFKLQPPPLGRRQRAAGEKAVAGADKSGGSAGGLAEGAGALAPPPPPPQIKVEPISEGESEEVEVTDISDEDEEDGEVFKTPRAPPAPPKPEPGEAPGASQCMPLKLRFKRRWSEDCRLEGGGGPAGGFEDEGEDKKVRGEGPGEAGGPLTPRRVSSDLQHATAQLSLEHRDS
Outline: as §1

ETV3L = molecular target: T6, ETV3L (Homo sapiens, UniProt Q6ZN32 1-361); details: protein: recombinant; tags: N-terminal GST; dsDNA, one strand shown
T6 sequence: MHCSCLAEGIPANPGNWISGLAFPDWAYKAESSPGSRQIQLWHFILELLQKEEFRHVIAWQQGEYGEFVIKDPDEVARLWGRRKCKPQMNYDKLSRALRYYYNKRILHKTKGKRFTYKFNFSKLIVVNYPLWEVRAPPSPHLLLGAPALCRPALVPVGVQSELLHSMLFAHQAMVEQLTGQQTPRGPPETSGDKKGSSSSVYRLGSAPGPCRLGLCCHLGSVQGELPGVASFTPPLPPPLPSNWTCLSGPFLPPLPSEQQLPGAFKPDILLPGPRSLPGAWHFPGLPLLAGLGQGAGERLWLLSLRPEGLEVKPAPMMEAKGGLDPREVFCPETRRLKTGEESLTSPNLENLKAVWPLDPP
Outline: as §1

ETS2 = molecular target: T7, ETS2 (Homo sapiens, UniProt P15036 1-469); details: protein: recombinant; tags: N-terminal GST; dsDNA, one strand shown
T7 sequence: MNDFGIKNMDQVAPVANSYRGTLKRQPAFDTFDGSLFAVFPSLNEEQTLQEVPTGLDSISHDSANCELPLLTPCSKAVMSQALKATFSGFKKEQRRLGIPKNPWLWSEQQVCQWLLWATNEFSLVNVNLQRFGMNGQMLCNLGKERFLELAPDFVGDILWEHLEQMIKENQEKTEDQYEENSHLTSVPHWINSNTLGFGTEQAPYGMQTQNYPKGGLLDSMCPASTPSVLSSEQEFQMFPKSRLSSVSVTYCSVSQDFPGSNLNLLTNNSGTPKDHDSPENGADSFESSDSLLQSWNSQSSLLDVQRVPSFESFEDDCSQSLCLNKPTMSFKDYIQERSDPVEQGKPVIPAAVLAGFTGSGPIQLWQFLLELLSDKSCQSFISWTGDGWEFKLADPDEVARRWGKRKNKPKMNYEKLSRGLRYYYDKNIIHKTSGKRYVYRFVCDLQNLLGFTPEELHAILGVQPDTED
Outline: as §1

SPDEF = molecular target: T8, SPDEF (Homo sapiens, UniProt O95238 1-335); details: protein: recombinant; tags: N-terminal GST; dsDNA, one strand shown
T8 sequence: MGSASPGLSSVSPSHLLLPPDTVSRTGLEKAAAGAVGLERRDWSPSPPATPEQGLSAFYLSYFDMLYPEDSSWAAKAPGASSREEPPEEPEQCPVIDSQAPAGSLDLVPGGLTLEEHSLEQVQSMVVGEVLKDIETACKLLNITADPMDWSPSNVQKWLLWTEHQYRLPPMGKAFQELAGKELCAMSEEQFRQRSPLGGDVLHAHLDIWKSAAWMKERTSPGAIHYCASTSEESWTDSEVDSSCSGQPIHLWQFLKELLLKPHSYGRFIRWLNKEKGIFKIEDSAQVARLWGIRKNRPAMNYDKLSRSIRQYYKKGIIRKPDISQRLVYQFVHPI
Outline: as §1

ETV7 = molecular target: T9, ETV7 (Homo sapiens, UniProt Q9Y603 1-341); details: protein: recombinant; tags: N-terminal GST; dsDNA, one strand shown
T9 sequence: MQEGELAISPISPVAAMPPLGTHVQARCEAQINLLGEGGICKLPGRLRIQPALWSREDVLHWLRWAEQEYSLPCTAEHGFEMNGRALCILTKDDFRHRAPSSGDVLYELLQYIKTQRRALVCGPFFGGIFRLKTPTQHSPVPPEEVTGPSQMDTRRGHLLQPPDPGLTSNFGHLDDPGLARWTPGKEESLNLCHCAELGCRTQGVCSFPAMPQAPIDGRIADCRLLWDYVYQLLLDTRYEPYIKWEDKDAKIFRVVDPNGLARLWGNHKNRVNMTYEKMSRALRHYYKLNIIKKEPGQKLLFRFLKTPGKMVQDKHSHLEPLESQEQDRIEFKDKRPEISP
Outline: as §1

ELF5 = molecular target: T10, ELF5 (Homo sapiens, UniProt Q9UKW6-2 1-255); details: protein: recombinant; tags: N-terminal GST; dsDNA, one strand shown
T10 sequence: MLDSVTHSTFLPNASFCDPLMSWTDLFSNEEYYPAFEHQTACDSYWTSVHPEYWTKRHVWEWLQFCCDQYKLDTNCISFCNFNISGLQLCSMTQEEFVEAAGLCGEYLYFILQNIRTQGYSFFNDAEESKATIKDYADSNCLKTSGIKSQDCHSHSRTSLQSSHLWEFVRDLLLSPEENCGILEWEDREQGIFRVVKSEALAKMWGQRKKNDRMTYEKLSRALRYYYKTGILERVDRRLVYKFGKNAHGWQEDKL
Outline: as §1

ETV3 = molecular target: T11, ETV3 (Homo sapiens, UniProt P41162-2 1-143); details: protein: recombinant; tags: N-terminal GST; dsDNA, one strand shown
T11 sequence: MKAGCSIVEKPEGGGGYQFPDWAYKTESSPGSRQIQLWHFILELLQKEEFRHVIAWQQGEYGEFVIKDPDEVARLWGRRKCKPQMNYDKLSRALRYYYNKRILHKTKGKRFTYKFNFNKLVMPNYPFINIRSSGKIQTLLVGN
Outline: as §1

ETV6 = ETV6 (Homo sapiens, UniProt P41212 1-452); details: protein: recombinant; tags: N-terminal GST; dsDNA, one strand shown
Outline: as §1

Chain of HSF1 (Q00613 whole entry): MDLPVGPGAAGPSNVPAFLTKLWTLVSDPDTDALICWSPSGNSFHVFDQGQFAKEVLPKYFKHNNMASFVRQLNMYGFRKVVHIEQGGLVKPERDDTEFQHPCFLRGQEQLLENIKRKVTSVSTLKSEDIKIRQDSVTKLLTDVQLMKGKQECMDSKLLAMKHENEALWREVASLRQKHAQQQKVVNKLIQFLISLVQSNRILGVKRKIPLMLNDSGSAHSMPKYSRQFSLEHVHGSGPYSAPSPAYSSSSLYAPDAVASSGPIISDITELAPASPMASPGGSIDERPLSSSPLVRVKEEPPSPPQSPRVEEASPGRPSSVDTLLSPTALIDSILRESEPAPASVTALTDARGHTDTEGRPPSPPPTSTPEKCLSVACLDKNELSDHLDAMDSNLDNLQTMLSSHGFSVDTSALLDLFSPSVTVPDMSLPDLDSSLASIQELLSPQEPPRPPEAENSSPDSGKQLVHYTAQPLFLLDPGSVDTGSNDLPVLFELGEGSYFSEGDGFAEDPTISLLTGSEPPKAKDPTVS
Chain of ETV6 (P41212 whole entry): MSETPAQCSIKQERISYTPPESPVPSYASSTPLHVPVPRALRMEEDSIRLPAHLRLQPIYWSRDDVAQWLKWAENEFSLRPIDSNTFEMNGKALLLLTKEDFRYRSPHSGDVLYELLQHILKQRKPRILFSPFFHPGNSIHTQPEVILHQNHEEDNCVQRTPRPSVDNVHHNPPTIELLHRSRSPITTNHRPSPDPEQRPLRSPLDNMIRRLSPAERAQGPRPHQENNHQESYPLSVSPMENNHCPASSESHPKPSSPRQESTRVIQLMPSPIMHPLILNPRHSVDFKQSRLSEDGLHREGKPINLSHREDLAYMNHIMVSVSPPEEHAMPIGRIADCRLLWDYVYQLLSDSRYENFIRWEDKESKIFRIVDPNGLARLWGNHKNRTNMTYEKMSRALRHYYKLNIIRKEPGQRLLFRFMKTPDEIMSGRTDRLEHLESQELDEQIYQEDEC
Chain of ETV5 (P41161 whole entry): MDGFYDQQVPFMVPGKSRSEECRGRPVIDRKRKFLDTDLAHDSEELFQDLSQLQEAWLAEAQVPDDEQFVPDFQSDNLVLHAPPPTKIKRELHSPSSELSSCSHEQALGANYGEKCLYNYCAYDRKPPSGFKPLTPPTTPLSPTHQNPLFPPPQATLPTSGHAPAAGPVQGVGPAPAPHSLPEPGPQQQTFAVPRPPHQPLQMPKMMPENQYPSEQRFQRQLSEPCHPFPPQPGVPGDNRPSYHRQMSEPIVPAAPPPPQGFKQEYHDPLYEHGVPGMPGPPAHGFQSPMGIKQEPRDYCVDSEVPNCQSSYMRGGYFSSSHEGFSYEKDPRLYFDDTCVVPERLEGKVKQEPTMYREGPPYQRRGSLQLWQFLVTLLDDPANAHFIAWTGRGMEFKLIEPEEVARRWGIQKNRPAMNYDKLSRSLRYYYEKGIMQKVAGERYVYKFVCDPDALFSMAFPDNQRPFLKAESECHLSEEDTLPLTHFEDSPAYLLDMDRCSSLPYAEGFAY
Chain of CRX (O43186 whole entry): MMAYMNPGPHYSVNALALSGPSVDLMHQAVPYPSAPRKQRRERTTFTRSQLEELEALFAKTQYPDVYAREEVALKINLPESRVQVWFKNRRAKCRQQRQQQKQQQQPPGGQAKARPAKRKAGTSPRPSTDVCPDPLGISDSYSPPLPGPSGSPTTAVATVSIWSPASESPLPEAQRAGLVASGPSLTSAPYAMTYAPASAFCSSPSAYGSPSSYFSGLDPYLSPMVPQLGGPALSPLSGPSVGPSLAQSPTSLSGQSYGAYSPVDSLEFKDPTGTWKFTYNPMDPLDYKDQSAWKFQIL
Chain of ETV1 (P50549 whole entry): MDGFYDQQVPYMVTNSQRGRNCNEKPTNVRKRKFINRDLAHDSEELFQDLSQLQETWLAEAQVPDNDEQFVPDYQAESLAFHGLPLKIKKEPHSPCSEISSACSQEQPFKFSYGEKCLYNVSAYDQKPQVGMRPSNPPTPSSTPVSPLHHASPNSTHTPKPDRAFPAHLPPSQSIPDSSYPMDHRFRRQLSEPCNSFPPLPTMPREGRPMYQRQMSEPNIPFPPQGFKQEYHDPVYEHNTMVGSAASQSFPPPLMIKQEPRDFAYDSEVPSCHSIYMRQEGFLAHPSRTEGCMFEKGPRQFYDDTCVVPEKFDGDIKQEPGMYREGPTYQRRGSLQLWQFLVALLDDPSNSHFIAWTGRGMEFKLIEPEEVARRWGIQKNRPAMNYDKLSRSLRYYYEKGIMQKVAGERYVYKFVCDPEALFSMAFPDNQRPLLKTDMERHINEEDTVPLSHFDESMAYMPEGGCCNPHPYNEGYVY
Chain of ELF4 (Q99607 whole entry): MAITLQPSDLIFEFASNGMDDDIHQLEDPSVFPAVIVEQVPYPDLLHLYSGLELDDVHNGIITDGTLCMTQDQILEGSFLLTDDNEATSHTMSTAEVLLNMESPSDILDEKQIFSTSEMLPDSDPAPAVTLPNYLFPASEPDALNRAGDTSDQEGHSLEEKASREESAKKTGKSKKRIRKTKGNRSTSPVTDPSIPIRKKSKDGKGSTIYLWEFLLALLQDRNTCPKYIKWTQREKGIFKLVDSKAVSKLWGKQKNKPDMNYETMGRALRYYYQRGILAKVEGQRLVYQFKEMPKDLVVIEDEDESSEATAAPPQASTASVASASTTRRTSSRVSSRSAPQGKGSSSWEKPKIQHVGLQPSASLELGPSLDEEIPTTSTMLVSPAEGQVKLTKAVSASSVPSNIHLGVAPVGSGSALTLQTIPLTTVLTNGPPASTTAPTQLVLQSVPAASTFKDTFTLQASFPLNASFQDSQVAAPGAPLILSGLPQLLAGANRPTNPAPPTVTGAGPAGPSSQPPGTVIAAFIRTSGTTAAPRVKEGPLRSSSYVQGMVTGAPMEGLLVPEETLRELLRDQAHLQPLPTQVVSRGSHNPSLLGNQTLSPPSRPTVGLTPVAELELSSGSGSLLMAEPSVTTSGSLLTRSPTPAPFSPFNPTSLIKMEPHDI

TTCATA
binding signal (FEV): 1.12 fold enrichment (6-mer frequency, TF over GST control)
binding signal (ETV5): 1.1 fold enrichment (6-mer frequency, TF over GST control)
binding signal (HSF1): 1.05 fold enrichment (6-mer frequency, TF over GST control)
binding signal (ELF4): 1.19 fold enrichment (6-mer frequency, TF over GST control)
binding signal (ELK4): 1.2 fold enrichment (6-mer frequency, TF over GST control)
binding signal (ETV2): 1.06 fold enrichment (6-mer frequency, TF over GST control)
binding signal (ELF3): 1.24 fold enrichment (6-mer frequency, TF over GST control)
binding signal (CRX): 1.2 fold enrichment (6-mer frequency, TF over GST control)
binding signal (ETV1): 1.24 fold enrichment (6-mer frequency, TF over GST control)
binding signal (ERF): 1.19 fold enrichment (6-mer frequency, TF over GST control)
binding signal (ETV3L): 1.23 fold enrichment (6-mer frequency, TF over GST control)
binding signal (ETS2): 1.15 fold enrichment (6-mer frequency, TF over GST control)
binding signal (SPDEF): 1.1 fold enrichment (6-mer frequency, TF over GST control)
binding signal (ETV7): 1.12 fold enrichment (6-mer frequency, TF over GST control)
binding signal (ELF5): 1.15 fold enrichment (6-mer frequency, TF over GST control)
binding signal (ETV3): 1.16 fold enrichment (6-mer frequency, TF over GST control)
binding signal (ETV6): 1.14 fold enrichment (6-mer frequency, TF over GST control)

AAAGCT
binding signal (FEV): 1.1 fold enrichment (6-mer frequency, TF over GST control)
binding signal (ETV5): 1.08 fold enrichment (6-mer frequency, TF over GST control)
binding signal (HSF1): 1.32 fold enrichment (6-mer frequency, TF over GST control)
binding signal (ELF4): 1.06 fold enrichment (6-mer frequency, TF over GST control)
binding signal (ELK4): 1.13 fold enrichment (6-mer frequency, TF over GST control)
binding signal (ETV2): 1.01 fold enrichment (6-mer frequency, TF over GST control)
binding signal (ELF3): 1.2 fold enrichment (6-mer frequency, TF over GST control)
binding signal (CRX): 1.64 fold enrichment (6-mer frequency, TF over GST control)
binding signal (ETV1): 1.06 fold enrichment (6-mer frequency, TF over GST control)
binding signal (ERF): 1.02 fold enrichment (6-mer frequency, TF over GST control)
binding signal (ETV3L): 1.01 fold enrichment (6-mer frequency, TF over GST control)
binding signal (ETS2): 1.03 fold enrichment (6-mer frequency, TF over GST control)
binding signal (ETV7): 1.03 fold enrichment (6-mer frequency, TF over GST control)
binding signal (ELF5): 1.01 fold enrichment (6-mer frequency, TF over GST control)
binding signal (ETV3): 1.04 fold enrichment (6-mer frequency, TF over GST control)
binding signal (ETV6): 1.09 fold enrichment (6-mer frequency, TF over GST control)
